# According to PubChem BioAssay (NCI):
# Compounds without any hit were thinned out: in the full panel of roughly 83,000, 20% have a hit.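 In brief: 96-well plates, 48 h treatment, single concentration, percent growth endpoint.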 Unmarked numbers belong to inactive results. Active and inactive are the calls of the source. The calls were made as follows: active = growth percent below 10; inactive = the rest.
# Experiments:
# Test in all cases: NCI-60 one-dose screen, 48 h (100 = growth as untreated, 0 = no growth, -100 = all killed)
# Settings in all cases: 10 µM unless noted
# [1] = tested on: SK-MEL-2 melanoma
# [2] = tested on: EKVX NSCLC
# [3] = tested on: SN12C renal
# [4] = tested on: UO-31 renal
# [5] = tested on: TK-10 renal
# [6] = tested on: ACHN renal
# [7] = tested on: CAKI-1 renal
# [8] = tested on: A498 renal
# [9] = tested on: CCRF-CEM leukemia
# [10] = tested on: MOLT-4 leukemia
SMILES,growth [1],growth [2],growth [3],growth [4],growth [5],growth [6],growth [7],growth [8],growth [9],growth [10]
COC(=O)[C@]12CCC(C)(C)C[C@H]1[C@H]1/C(=N/OCCc3nn[nH]n3)C[C@@H]3[C@@]4(C)CC[C@H](OC(C)=O)C(C)(C)[C@@H]4CC[C@@]3(C)[C@]1(C)CC2,58.8%,35.6%,39%,15.5%,55.6%,32.8%,39.8%,-19% (active),33.5%,27.6%
COc1ccc(C(=O)C/C(=C\c2ccc(Cl)cc2)C(=O)NCc2ccccc2)cc1,79.6%,95.6%,91.3%,76%,72.7%,92.7%,87.4%,88%,73.5%,72.9%
O=CN1N=C(c2cccc(Nc3ccnc4cc(Cl)ccc34)c2)CC1c1ccccc1 (stereo not given),1.53% (active),34.3%,30.9%,10.6%,32.2%,30.3%,11.8%,5.63% (active),8.4% (active),10%
Cc1c2cnccc2c(C)c2c1c1cc(C#N)ccc1n2C,-75.4% (active),-3.54% (active),-5.29% (active),-4.29% (active),-13% (active),-2.32% (active),6.63% (active),-65.6% (active),-16.8% (active),-11.2% (active)
COc1ccc(Nc2nc(-c3cc(O)c(C)c(C)c3O)cs2)cc1,94.9%,89.2%,88.4%,74.7%,114%,82.2%,51.6%,101%,17.8%,25.7%
C=C1C(=O)O[C@H]2[C@H]1CC/C(COC(=O)c1cc3ccccc3s1)=C\CC[C@@]1(C)O[C@@H]21,-67.2% (active),-81.1% (active),-43.9% (active),-94.3% (active),-91.9% (active),-91.3% (active),-72.6% (active),61.9%,-25.3% (active),-4.09% (active)
C#COc1cccc(Nc2c(C#N)cnc3ncc(NC(=O)CCl)cc23)c1,12.4% [6.25 µM],52% [6.25 µM],17.3% [6.25 µM],41.1% [6.25 µM],26.8% [6.25 µM],32.4% [6.25 µM],36.1% [6.25 µM],56.7% [6.25 µM],-25.3% [6.25 µM] (active),-2.02% [6.25 µM] (active)
CCOC(=O)c1cc2c(n1C)-c1nc(NC(C)=O)sc1CCC2,89.9%,60.7%,81.9%,43.2%,138%,86.7%,76.4%,53.2%,73.8%,81.6%
CN1CCN(C(=O)c2ccc(NC(=O)c3cc4c(nn3)NCCN4Cc3cc(Cl)ccc3Cl)cc2)CC1,78.8%,85.8%,74.9%,60.5%,92.1%,75.1%,75.1%,43.7%,42%,39.6%
Cc1ccc(-c2nc([P+](c3ccccc3)(c3ccccc3)c3ccccc3)c(S(=O)(=O)c3ccc(C)cc3)o2)cc1,22.1%,22.6%,3.91% (active),14.9%,2.83% (active),-13.4% (active),5.62% (active),-0.861% (active),-6.52% (active),-3.24% (active)
COc1ccc(C2=C(Br)C(=O)c3nc(C)ccc3C2=O)cc1,102%,94.4%,92.8%,69.9%,71.7%,17%,81.2%,88.7%,30.1%,41.4%
CCCCCCCCCCC(CN(CC)CC)C(O)c1ccccc1 (stereo not given),65.8%,41.8%,57.1%,24.4%,45.3%,31.6%,45.5%,56.4%,4.36% (active),-15.2% (active)
O=C(CSC(=S)n1cnnc1)NC(=O)c1ccccc1,106%,104%,103%,87.8%,101%,105%,104%,106%,99.2%,102%
COCCn1cc(-c2csc(-c3cn(C)c4ccc(Br)cc34)n2)c2cccnc21,65.6%,58.4%,69.1%,61.9%,61.5%,57.1%,65%,45.6%,67.4%,63.4%
COc1ccc(CN2c3ccccc3Sc3ccccc32)cc1F,39.8%,34.4%,45.2%,45.6%,47.4%,41.8%,54.4%,-1.48% (active),22.1%,27.3%
Clc1ccc2c(c1)C(c1c[nH]c3ccccc13)(c1c[nH]c3ccccc13)CCO2,-52% (active),81.9%,85.3%,54.2%,-43.1% (active),76.8%,78.2%,101%,45.1%,32.4%
c1ccc2cc(C[n+]3ccn(CCCCCCCCCCn4cc[n+](Cc5ccc6ccccc6c5)c4)c3)ccc2c1,-39.4% (active),13.7%,4.24% (active),77.5%,15.1%,52.2%,74.7%,9.69% (active),-4.14% (active),-43.6% (active)
COc1ccccc1N1CCCCC1,104%,98.1%,93.9%,98.9%,95%,103%,97.8%,83.9%,108%,100%
CC(C)(C)[Si](C)(C)OC1[C@@H](CNC(=O)NC(=O)NC(N)=O)O[C@@H](n2cnc3c(NC(=O)Nc4ccccc4)ncnc32)[C@H]1O[Si](C)(C)C(C)(C)C (stereo not given in full),94.8%,90.5%,74.6%,95.2%,88.9%,77.3%,101%,101%,71.4%,54.3%
CC(=O)N1N=C(c2ccc(C(F)(F)F)c(F)c2)CC1c1[nH]c(C)c(C(=O)NCC(F)(F)F)c1C (stereo not given),106%,88.4%,50.1%,26%,68.5%,18.7%,58.7%,54.9%,90%,82.6%
COc1ccc(OC)c(Nc2nnc(-c3ccc(O)c(OC)c3)o2)c1,96.3%,82.5%,34%,20.3%,14.8%,37.9%,30.4%,6.18% (active),88.6%,60.8%
CS(=O)(=O)Nc1cc(-c2ccc3ncnc(Nc4ccc5c(cnn5Cc5cccc(F)c5)c4)c3c2)cnc1Cl,-42% (active),4.57% (active),3.84% (active),15.7%,-15.9% (active),18.4%,-27.9% (active),-48.7% (active),12.7%,-10% (active)
CSc1nc(N)c(NS(=O)(=O)c2ccc(C(C)=O)cc2)c(=O)[nH]1,100%,97.2%,101%,100%,119%,108%,90.1%,105%,109%,112%
Nc1nc2ccccc2c2c(=O)c3cccc(Cl)c3sc12,108%,83.8%,82.4%,75.4%,83.6%,86.8%,79%,122%,96.3%,104%
CC(=O)n1nc(C(=O)OC(C)(C)c2ccccc2)c2ccccc21,105%,100%,86.9%,93.2%,101%,100%,84.5%,96.8%,83.1%,96.9%
CCCC/C=C/[C@@H]1C[C@H]1CCO,98.7%,101%,94.3%,87%,96.4%,104%,98.9%,102%,101%,103%
